Only a selection was taken, and hits are over-represented in it overall.
S-ASM inh: human S-ASM enzyme inhibition; AID 504937; 0.006% of 340,000 active; P17405; Potency, µM (top dose mostly 57.5 µM), usual class: inhibitors; placental ASM, HMU-PC fluorogenic substrate, 60 min
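Steps: dispense placental human ASM, pin compound, wait 10 min at room temperature, add HMU-PC0 substrate at 9 uM final, incubate 60 min at 37 °C, add stop solution raising pH to 10, read fluorescence.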
Mito fusion yeast: mitochondrial division inhibition or fusion activation; S. cerevisiae fusion-defective mutant growth rescue, CellTiterGlo 48 h; Potency, µM (series often up to 46.1 µM), hits mostly activators; 0.23% of 320,000 active; further: nearly all actives have a fitted effect of over 45% in size
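S. cerevisiae fusion-defective temperature-sensitive mutants (e.g. fzo1-1, mgm1-5) grown 48 h at 37C in YPEG (ethanol/glycerol non-fermentable) medium with 23 nl compound per well; growth rescue read as CellTiterGlo luminescence.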
LDHA inh: inhibitors of human lactate dehydrogenase A. P00338. purified LDHA, NADH/diaphorase-resazurin fluorescence; hits give low values. activity change, % (values are at about 110 or 230 µM). 0.15% of 480,000 active. AID 1347041; in the data active means activity change below about -30%; inconclusive means mostly about -25% to -30%
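Human LDH5 (2 nM) was incubated with 0.06 mM NADH and 0.2 mM pyruvate for 5 min at room temperature in Tris pH 7.4. Remaining NADH was coupled through diaphorase/resazurin, and resorufin fluorescence was read at 0 and 20 min.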
ClpP mod: qHTS Assay for Activators of ClpP; Potency, µM (titrated, usually from 57.5 µM); purified B. subtilis ClpP, FRET peptide cleavage, 20 min; 1.9% of 340,000 active; active means well fitted falling curve with a large enough effect; inconclusive means small, poorly fitted or top-dose-only effect; inactive means no such curve, though single readings can be large or run the other way; further: the source files actives as falling curves though it sought activators and does not explain the sign; nearly all actives have a fitted effect of over 65% in size
Target sequence (P80244 whole entry, looked up): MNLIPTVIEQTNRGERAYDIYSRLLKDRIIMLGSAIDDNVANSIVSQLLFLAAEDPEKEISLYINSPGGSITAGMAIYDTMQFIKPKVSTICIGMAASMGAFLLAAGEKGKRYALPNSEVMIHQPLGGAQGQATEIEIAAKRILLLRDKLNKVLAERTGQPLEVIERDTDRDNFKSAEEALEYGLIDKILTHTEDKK
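ClpP 10 microg/mL final, pH 8 Tris/KCl buffer with BSA, glycerol, Tween-20; compound pinned in; FRET-FV substrate; RT 20 min; Ex320/Em430; ΔFRET vs ADEP 5.8 microM, DMSO, no enzyme.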
IDH1 R132H inh: blocks human mutant IDH1 R132H enzyme. AID 602179. O75874. IDH1-R132H enzyme, NADPH consumption, diaphorase/resazurin fluorescence. Potency, µM (series often up to 76.6 µM), most hits filed as inhibitors. 0.093% of 390,000 active; further: nearly all actives have a fitted effect of over 65% in size
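IDH1-R132H (0.5 ug/mL dispensed) in pH 7.5 Tris buffer was preincubated 30 min with compound, then given a substrate mix of 0.016 mM NADPH and 2 mM alpha-KG for 80 min at room temperature; remaining NADPH was read by diaphorase/resazurin fluorescence.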
RGS4 inhibitor: inhibitors of human regulator of G protein signaling 4 | 0.039% of 390,000 active | P49798 | Transcreener GDP fluorescence polarization, RGS4-accelerated GTP hydrolysis | Potency, µM (series often up to 114 µM), actives largely listed as inhibitors; further: nearly all actives have a fitted effect of over 75% in size
Target sequence (P49798 whole entry, looked up): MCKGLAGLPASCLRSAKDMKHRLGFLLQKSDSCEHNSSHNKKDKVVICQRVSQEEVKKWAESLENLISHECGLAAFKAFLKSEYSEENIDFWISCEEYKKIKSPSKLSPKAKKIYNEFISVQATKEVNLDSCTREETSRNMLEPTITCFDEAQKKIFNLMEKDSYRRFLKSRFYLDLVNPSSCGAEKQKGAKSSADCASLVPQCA
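MLSMR compounds (23 nl, pin-transferred) preincubated 10 min at room temperature with a 500nM (2x) first reagent, then RGS4 at 900nM (2x) plus Transcreener GDP mix added; fluorescence polarization (620/688 nm) read before and after 90 min at 30 °C.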
ClpP validation: inhibits B. subtilis ClpP protease, hit validation; Potency, µM (highest dose often 57.5 µM), hits mostly inhibitors; shares compounds with ClpP mod; purified B. subtilis ClpP, FRET-FV substrate cleavage, 20 min; 40% of 470 active; further: nearly all actives have a fitted effect of over 70% in size
A number is an active result; 0 = inactive; ? = inconclusive; - = no result shown; [ ] = another dose, or the depositor's remark. Unless noted, the call rests on the fitted dose curve; in most records, active means well fitted curve in the direction sought with a large enough effect; inconclusive means small, poorly fitted or top-dose-only effect, or another doubt; inactive means no such curve, though single readings can be large; an effect the other way counts as inactive or inconclusive.

SMILES	S-ASM inh	Mito fusion yeast	LDHA inh	ClpP mod	IDH1 R132H inh	RGS4 inhibitor	ClpP validation
COc1ccc(S(=O)(=O)N2CCCC2C(=O)Nc2nc3c(s2)CCCC3)cc1 (stereo not drawn)	0	0	0	6.31µM	0	0	0
COc1cccc2c3c(c(C)nc12)CC(C)O3 (stereo not drawn)	0	0	0	7.9µM	0	0	7.7µM
Oc1ccc(/C=C/c2ccc(/C=C/c3ccc(O)cc3)c(Br)c2)cc1	-	0	-	-	-	?	0
O=S(=O)(c1ccc(NC(=S)N/N=C/c2ccc(O)c(O)c2)cc1)N1CCOCC1	0	0	0	-	0	0	-
COc1cccc(-c2nc(-c3ccc(NC(=O)c4cccs4)cc3)no2)c1	0	0	0	0	0	0	?
Clc1ccc(-c2nnc(-c3ccco3)o2)cc1	0	0	0	0	0	0	-
CN(C)c1cccc(C(=O)Nc2ccc(-c3nc4ccccc4s3)cc2)c1	-	-	0	3.55µM	0	0	0
O=C(CSc1ccc2ccccc2c1)N(C1CCCCC1)C1CCS(=O)(=O)C1 (stereo not drawn)	-	-	0	-	-	-	-
CC(=O)N1CCc2c(sc(NC(=O)C3CCCN3S(=O)(=O)c3cccs3)c2C(N)=O)C1 (stereo not drawn)	0	0	0	4µM	0	0	0
Cc1ccccc1Nc1c(-c2cc(Br)ccc2F)nc2ccccn12	-	-	0	4.47µM	0	0	0
Cc1occc1-c1nnc(SCC(=O)Nc2ccccn2)o1	0	0	0	-	0	0	-
COc1ccc(NS(=O)(=O)c2ccc(C)c(C(=O)NNC(=O)c3ccccc3O)c2)cc1	0	0	0	0	0	0	0
Cc1cccnc1NC(=O)c1ccc(S(=O)(=O)N2CCCCC2)cc1	0	0	0	3.5µM	0	0	0
C/C(=N/Nc1ccc([N+](=O)[O-])cc1)c1ccc(Cl)cc1	-	-	0	-	-	-	-
Cc1nc2sccn2c(=O)c1S(=O)(=O)N1CCN(c2ccccc2)CC1	0	0	0	0	0	0	-
O=C(O)C1CCCCC1C(=O)Nc1nc(-c2ccc(Cl)s2)cs1 (stereo not drawn)	0	0	0	-	0	0	-
Cc1cccc(C)c1NC(=O)C(c1ccc(-c2ccccc2)cc1)n1c(=O)c(-c2cc3ccccc3[nH]2)nc2ccccc21 (stereo not drawn)	-	-	0	0	-	-	0
CCC(=O)NC(c1ccccc1)c1c(OC(C)=O)ccc2ccccc12 (stereo not drawn)	0	0	0	-	0	0	-
CCOc1cc(C2NN=C(c3ccccc3)S2)ccc1OCc1ccccc1Cl (stereo not drawn)	0	0	0	3.5µM	0	0	?
COc1cccc(-c2cn3c(n2)sc2cc(C(=O)NC4CCCCC4)ccc23)c1	-	-	0	?	0	0	24µM
CCOc1ccc(CC(=O)Nc2c(C(=O)Nc3ccc(OC)cc3OC)oc3ccccc23)cc1	-	-	0	0	0	0	19µM
CCOc1ccc(C(=O)NCc2ccco2)cc1	0	0	0	0	0	0	-
CCCCOC(=O)Cc1c(O)c2ccccc2[nH]c1=O	0	0	0	?	0	0	-
COc1ccc2c(=O)c(-c3ccc(OC)c(OC)c3)coc2c1	0	0	0	0	0	0	-
COc1ccc(NS(=O)(=O)c2ccc(C)c(C(=O)O)c2)cc1	0	0	0	0	0	0	-
SMILES	S-ASM inh	Mito fusion yeast	LDHA inh	ClpP mod	IDH1 R132H inh	RGS4 inhibitor	ClpP validation
CCC(=O)n1nc(-c2ccccc2)nc1NCc1ccccc1	0	0	0	0	0	0	0
O=C(Nc1ccc(NC(=O)C2CC2)cc1)C1CCCCC1	-	-	0	-	-	-	-
CCC(C)NC(=O)c1cnn2c(C)c3c(nc12)CCCC3 (stereo not drawn)	0	0	0	10µM	0	0	21.7µM
CCOc1cccc(-c2nc3cc(C)ccc3o2)c1	0	0	0	?	0	0	-
O=C(Nc1nnc(-c2ccncc2)s1)C1CCCO1 (stereo not drawn)	0	0	0	6.31µM	0	?	12.2µM
Cc1ccc(C(=O)Nc2ccc(-c3nc4ccccc4s3)c(C)c2)cc1	-	-	0	-	-	-	-
COC(=O)/C(C#N)=C\c1ccc(OC(F)F)cc1OC(F)F	-	-	0	-	-	-	-
CCCSc1nnc(-c2ccccc2NC(C)=O)c(=O)[nH]1	-	-	0	-	-	-	-
c1ccc(Oc2cc(-n3cncn3)ncn2)cc1	0	0	0	2.8µM	0	0	0
CCC(C)NC(=O)c1cc2cc3ccc(OC)cc3nc2s1 (stereo not drawn)	0	0	0	10µM	0	0	14µM
COc1ccc(-c2c(NC(=O)c3cccs3)n(C)c3ccccc3c2=O)cc1OC	-	-	0	-	-	-	-
Cc1ccnc(NC(=O)c2ccc(OCc3c(C)noc3C)cc2)c1	0	0	0	0	0	0	0
CC(=O)Nc1ccc(NC(=O)c2ccc(N(C)S(=O)(=O)c3ccc(C)cc3)cc2)cc1	0	0	0	0	0	0	?
CCCC(=O)Nc1ccc(-c2nc(N)sc2C)cc1	-	-	0	-	-	-	-
CCN(CC)C(=O)c1ccc2nc3ccccc3nc2c1	0	0	0	0	0	0	-
O=C(NC1CCCCC1)c1cc2c(F)cccc2s1	-	-	0	-	-	-	-
O=C(C1COc2ccccc2O1)N1CCN(c2ccccc2)CC1 (stereo not drawn)	0	0	0	0	0	0	-
O=C(NCCCN1CCCC1=O)C1CCN(S(=O)(=O)N2CCOCC2)CC1	0	0	0	10µM	0	0	0
N#C/C(=C/c1ccc([N+](=O)[O-])cc1)c1ccc(C(F)(F)F)cn1	-	-	0	-	-	-	-
Cc1ccc(S(=O)(=O)c2c(C)cc(C)nc2Oc2cccc(C(F)(F)F)c2)cc1	0	0	0	0	0	0	-
CC(C)(C)NC(=O)C(c1ccc(-c2ccccc2)cc1)n1c(=O)c(-c2cc3ccccc3[nH]2)nc2ccccc21 (stereo not drawn)	-	-	0	0	-	-	0
Cc1cc2nc(-c3cc(NC(=O)c4cc5ccccc5o4)ccc3Cl)oc2cc1C	-	-	0	3.16µM	0	0	19.3µM
O=C(NC1CCCCC1)c1cccc(NC(=O)C2CC2)c1	-	-	0	-	-	-	-
COc1ccc(C(C(=O)NC2CCCC2)N(C(=O)c2ccco2)c2cc3c(cc2C(C)=O)OCO3)cc1 (stereo not drawn)	0	0	0	3.16µM	0	0	0
CCN(CC)c1ccc(/C=N/NC(=O)Nc2ccccc2)cc1	0	0	0	0	0	0	-
SMILES	S-ASM inh	Mito fusion yeast	LDHA inh	ClpP mod	IDH1 R132H inh	RGS4 inhibitor	ClpP validation
CN(C(=O)C1CC1)c1ccccc1C(=O)NC1CCCc2ccccc21 (stereo not drawn)	-	-	0	-	-	-	-
COc1ccccc1NC(=O)Cn1c2ccccc2c2nc3n(c(=O)c21)CCS3	0	0	0	3.16µM	0	0	?
Clc1ccccc1Cn1nnc(-c2ccccc2)n1	0	0	0	-	0	0	-
c1cncc(-c2nnc(-c3ccco3)o2)c1	0	0	0	3.5µM	0	0	24µM
CCc1ccc(CNC(=O)Cn2nc(-c3ccccc3)ccc2=O)cc1	0	0	0	4µM	0	0	0
O=C(COc1ccccc1F)Nc1c(C(=O)Nc2cccc(F)c2)oc2ccccc12	-	-	0	0	0	0	?

Screening results (PubChem BioAssay)
